The campaign covered roughly 330,000 compounds. About 1,900 (0.58%) were called active. Roughly 4% stayed inconclusive and do not appear here. Only a sample is shown. Potency and affinity values are given separately. Unmarked numbers belong to inactive results. Cut-off read from the data, not from the text of the source: inconclusive = inhibition above about 70% without an active follow-up result; inactive = below that.
Assay: M. tuberculosis growth inhibition, HTS (AID 449762);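 note: bacterial growth assessed after seven days of incubation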
Details: M. tuberculosis H37Rv growth inhibition, 7H9 media; at 25 µM; hits give high values

SMILES	inhibition
COc1ccc(CNC(=O)Nc2ccc(C)c(C)c2)cc1	-5.48%
CC(=O)Nc1ccc(NC(=O)COc2ccc(Cl)cc2Cl)cc1	-0.58%
CC(=O)NC(=S)Nc1ccc(NC(=O)COc2ccc(Cl)cc2Cl)cc1	0.45%
COC(=O)c1ccc(NC(=O)Cn2nc(SC)n(N)c2=S)cc1	-4.09%
Cn1nc([N+](=O)[O-])nc1Sc1ccc(Cl)cc1	0.18%
Cc1ccc(Sc2nc([N+](=O)[O-])nn2C)cc1	6.48%
CC(=O)Nc1ccc(CN2CCN(CCc3ccccc3)C(CCO)C2)cc1 (stereo not given)	-3.1%
Cc1ccc(O)c(C=Nc2cc(C)ccc2O)c1	-4.69%
CCCCS/C(N)=N/N=C/c1ccccc1O	1.14%
COc1ccc(CCNc2nc(-c3ccc(O)cc3)cs2)cc1OC	3.36%
C=CCCC(=O)N1CCCC(C(=O)c2cccc(OC)c2)C1 (stereo not given)	5.01%
OC(CN1CCN(c2ccccc2)CC1)Cn1c2ccccc2c2ccccc21 (stereo not given)	14.7%
CN1CCN(CC(O)Cn2c3ccccc3c3ccccc32)CC1 (stereo not given)	6.36%
Cc1noc(C)c1COC(=O)c1ccc2c(c1)S(=O)(=O)c1ccccc1C2=O	-4.63%
Brc1ccc2c(c1)C(c1cccs1)=NNC(c1cccnc1)=N2	1.73%
NC(=O)CC(NC(=O)Cc1ccc(Br)cc1)c1ccc(N2CCN(c3ccccn3)CC2)c([N+](=O)[O-])c1 (stereo not given)	2.89%
C[C@H](CO)N1C[C@H](C)[C@@H](CN(C)S(C)(=O)=O)Oc2c(NC(=O)C3CC3)cccc2C1=O	1.46%
CCSC1=NC(C)(C)C=C(/C=C/c2ccc(Cl)cc2Cl)N1	46.6%
CC(C)SC1=NC(C)(C)C=C(/C=C/c2ccc(Cl)cc2Cl)N1	23.8%
COc1ccc(C(=O)Nc2cccc([N+](=O)[O-])c2)cc1Br	-1.62%

SMILES	inhibition
COc1nccc(-c2ccc(F)cc2)c1C#N	6.03%
COc1ccc2c(c1)[nH]c1c(C)nccc12	34.6%
COc1ccc2[nH]c3c(Cl)ncnc3c2c1	-0.24%
COc1ccc(NC(C)C(=O)N/N=C/c2c(O)ccc3ccccc23)cc1 (stereo not given)	-2.98%
CN(C)S(=O)(=O)N1CCCN(S(=O)(=O)N(C)C)CC1	-7.77%
CCCCC(=O)Nc1ccc(C)c(S(=O)(=O)N2CCCCCC2)c1	-1.76%
Cc1ccc(NC(=O)Cc2ccc(Cl)cc2)cc1S(=O)(=O)N1CCCCCC1	-4.17%
Cc1c(NC(=O)CC2NC(=O)NC2=O)c(=O)n(-c2ccccc2)n1C (stereo not given)	4.59%
Cc1ccc(NC(=O)CSc2nc(N)cc(=O)[nH]2)cc1S(=O)(=O)N1CCCCCC1	-1.26%
Cc1ccc(C(=O)NNS(=O)(=O)c2ccccc2[N+](=O)[O-])cc1	4.03%
Cc1ccc(S(=O)(=O)NNC(=O)c2ccc(O)cc2)cc1	9.92%
C#CC[N+]1(C)C2CCC1CC(O)C2 (stereo not given)	6.2%
COC(=O)/C(=C\c1c(OC)cc(OC)cc1OC)C(=O)c1ccc2c(c1)OCO2	17%
CCN1C(=O)CSc2ccc(C(=O)NCc3ccccc3)cc21	-4.41%
CC(=O)O/C(=C\c1cn(C(C)=O)c2ccccc12)C(=O)O	-13.8%
CC(=O)n1cc(C=C2C(=O)NC(=O)NC2=O)c2ccccc21	6.36%
Cc1oc(-c2ccc(Cl)cc2)nc1CS(=O)CC(=O)NC1CCCC1 (stereo not given)	-1.04%
Nc1[nH]n2c(=O)cc(-c3ccccc3)nc2c1N=Nc1ccc(S(N)(=O)=O)cc1	6.74%
COc1cccc(N=Nc2c(N)[nH]n3c(=O)cc(-c4ccccc4)nc23)c1	54.1%
Cc1ccc(CNc2nc3ccccc3n3cnnc23)cc1	-11.5%

SMILES	inhibition
CCc1ccc(Nc2oc(C)cc(=O)c2C(C)=O)cc1	70%
C/C(=N\N=C(/N)SC1CC(=O)N(c2ccccc2)C1=O)c1cccs1 (stereo not given)	-5.01%
C/C(=N\N=C(/N)SC1CC(=O)N(c2cccc(Cl)c2)C1=O)c1cccs1 (stereo not given)	15.1%
O=C(C1CC=CCC1)N1CCC(CO)(Cc2ccc(Cl)cc2)CC1 (stereo not given)	14.7%
CCCNc1nc(Nc2ccc(C)c(Cl)c2)c2cnn(C)c2n1	14.2%
CCCCNc1nc(Nc2ccc(C)c(Cl)c2)c2cnn(C)c2n1	10.1%
CC(C)(C)/C(Cn1cncn1)=N\OC(=O)Nc1ccc(Cl)cc1	11.8%
CN(Cc1nccs1)C(=O)CC1C(=O)NCCN1Cc1ccc(-c2ccccc2)cc1 (stereo not given)	-5.55%
Cc1nc2cc(C(=O)N3CCC4(CC3)OCCO4)ccc2n1-c1ccc(Br)cc1	9.84%
COC(=O)CSc1nc(N2CCOCC2)c2c(c1C#N)CC(C)(C)OC2	4.99%
CC(C)OC(=O)CSc1nc(N2CCOCC2)c2c(c1C#N)CC(C)(C)OC2	35.4%
Cc1ccc(N(C(=O)Cn2nnc(-c3ccc(F)cc3)n2)C(C(=O)NC(C)(C)C)c2ccncc2)cc1 (stereo not given)	7.5%
C#Cc1ccc(CN2CCN(Cc3ccsc3)C(CCO)C2)cc1 (stereo not given)	-1.98%
N#CCCN(C(=O)COC(=O)CNC(=O)c1ccc(-c2ccccc2)cc1)c1ccc(F)cc1	67.5%
CCCCc1ccc(/C(C)=N/NC(=O)C2CCCC2)cc1	-4.47%
C/C(=N\NC(N)=S)c1ccccc1	0.26%
Cc1ccccc1C(=O)Nc1cccc(N)c1	-3.59%
Cc1ccc(S(=O)(=O)NCCCCCC(=O)Nc2c(C)n(C)n(-c3ccccc3)c2=O)cc1	-4.12%
CCCCN(C(=O)c1c(C)noc1C)c1c(N)n(CCC)c(=O)[nH]c1=O	-2.29%
Cc1ccc(/C=C/C(=O)Nc2ccc(S(=O)(=O)Nc3onc(C)c3C)cc2)cc1	-4.61%

Source: PubChem BioAssay AID449762 (Southern Research Specialized Biocontainment Screening …, 2010)
